Test results taken from PubChem BioAssay (NCI).
About 83,000 compounds went through this panel and 20% of them were active in at least one assay; those are over-represented in the sample as a whole.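 Percent growth is the endpoint: 0 to 100 indicates growth inhibition (40 means 60% inhibition), 0 means no net growth, and negative values indicate cell death.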 Activity calls are given as the source filed them. How the source made its calls: active means growth percent below 10; inactive means the rest.

Experiments:
Test in all cases: NCI-60 one-dose screen, 48 h (100 = growth as untreated, 0 = no growth, -100 = all killed)
[1] = test system: EKVX NSCLC; settings: 10 µM unless noted
[2] = test system: SN12C renal; settings: 10 µM unless noted
[3] = test system: UO-31 renal; settings: 10 µM unless noted
[4] = test system: TK-10 renal; settings: 10 µM unless noted
[5] = test system: ACHN renal; settings: 10 µM unless noted
[6] = test system: CAKI-1 renal; settings: 10 µM
[7] = test system: A498 renal; settings: 10 µM unless noted
[8] = test system: CCRF-CEM leukemia; settings: 10 µM unless noted
[9] = test system: RPMI-8226 leukemia; settings: 10 µM unless noted
[10] = test system: OVCAR-8 ovarian; settings: 10 µM unless noted
[11] = test system: OVCAR-5 ovarian; settings: 10 µM unless noted
[12] = test system: OVCAR-4 ovarian; settings: 10 µM unless noted
[13] = test system: SK-OV-3 ovarian; settings: 10 µM unless noted
[14] = test system: IGROV1 ovarian; settings: 10 µM unless noted
[15] = test system: HS 578T breast; settings: 10 µM unless noted
[16] = test system: NCI/ADR-RES ovarian; settings: 10 µM unless noted
[17] = test system: MOLT-4 leukemia; settings: 10 µM unless noted
[18] = test system: SR leukemia; settings: 10 µM unless noted
[19] = test system: OVCAR-3 ovarian; settings: 10 µM unless noted

Measured: growth

COc1ccc2c(C3=C(c4c[nH]c5ccccc45)C(=O)N(O)C3=O)coc2c1
inactive: [1] 77% | [2] 101% | [3] 58.2% | [4] 144% | [5] 94.2% | [6] 90.2% | [7] 85% | [8] 26.9% | [9] 72.1% | [10] 77.5% | [11] 105% | [12] 114% | [13] 86.5% | [14] 77.1% | [15] 96.4% | [16] 99.5%

C#C[C@]1(O)CC[C@H]2[C@@H]3CC=C4c5sc(-c6ccc(OC)cc6)nc5CC[C@]4(C)[C@H]3CC[C@@]21C
inactive: [1] 76.8% | [2] 84.2% | [3] 18.9% | [4] 78% | [5] 59.8% | [6] 64.4% | [7] 56% | [8] 26.8% | [18] 23.5% | [10] 84.6% | [11] 71.2% | [12] 97.9% | [13] 53.8% | [14] 70.2% | [19] 83.2% | [16] 83.8%
active: [17] 7.24% | [15] 2.91%

Cc1csc(Nc2cccc(Nc3nc(C)cs3)c2)n1
inactive: [1] 61.4% | [2] 88.2% | [3] 67.1% | [4] 101% | [5] 75.4% | [6] 78.1% | [7] 47.3% | [8] 89% | [17] 70.8% | [9] 62.3% | [10] 82.7% | [11] 92% | [12] 66.8% | [13] 98.7% | [14] 76.6% | [15] 85.3% | [16] 66.9%

O=C(NNc1nc2cc(F)c(F)cc2n2cccc12)c1ncccn1
inactive: [1] 17.3% | [2] 23.9% | [3] 17.7% | [4] 48.6% | [5] 12.7% | [6] 18.2% | [7] 17.7% | [8] 12.7% | [17] 16.6% | [18] 18.7% | [9] 20.8% | [10] 21.9% | [11] 49.6% | [12] 13.4% | [14] 20.5% | [19] 20.8% | [15] 49.1% | [16] 10.1%

O=C(C[n+]1ccnc2ccccc21)c1ccc(O)c(O)c1
inactive: [1] 94.2% | [2] 59.5% | [3] 40.3% | [4] 43.1% | [5] 17.8% | [6] 69.8% | [7] 87.7% | [17] 11.6% | [10] 48.4% | [11] 70.5% | [12] 46.6% | [13] 112% | [14] 51.4% | [19] 21.7% | [15] 94.4% | [16] 57.2%
active: [8] 4.57% | [18] 7.3%

CS(=O)(=O)c1nccc(-c2c(-c3ccc(F)c(OCc4ccc(F)cc4)c3)nc3sccn23)n1
inactive: [1] 28.4% | [2] 86.2% | [3] 80.1% | [4] 105% | [5] 91.3% | [6] 81.5% | [7] 76.6% | [8] 79.4% | [9] 38.8% | [10] 92.1% | [11] 97% | [12] 99.1% | [13] 110% | [14] 82.1% | [15] 85.4% | [16] 98%

CS(=O)(=O)c1ccc2c(c1)c1c(n2C(=O)c2ccc(Cl)cc2)CCCC1
active: [15] -0.806%
inactive: [1] 59.7% | [2] 41.2% | [3] 40.3% | [4] 67.6% | [5] 43.6% | [6] 37.1% | [7] 38.2% | [8] 25.4% | [9] 15.4% | [10] 35.3% | [11] 50.3% | [12] 66.4% | [13] 90.3% | [14] 46.2% | [16] 25.7%

COc1cc2oc(-c3cccc(NC(=O)c4cc(NC(=O)[C@H](C)N)ccc4Cl)c3)cc(=O)c2c(OC)c1OC
inactive: [1] 90.7% | [2] 90.9% | [3] 72.3% | [4] 99.8% | [5] 91.3% | [6] 85.3% | [7] 71.8% | [8] 71.7% | [17] 76.3% | [18] 73.1% | [9] 67.2% | [10] 69% | [11] 106% | [12] 85.9% | [13] 120% | [14] 96.7% | [15] 99.9% | [16] 88.6%

O=C1/C(=C/c2ccc([N+](=O)[O-])cc2)SC(=Nc2ccccc2)N1Nc1ccccc1
inactive: [1] 70.9% | [2] 29.5% | [3] 37.1% | [4] 89.1% | [5] 53% | [6] 38.6% | [7] 28.2% | [8] 24% | [9] 42.7% | [10] 50% | [11] 75.8% | [12] 52.9% | [13] 102% | [14] 61.9% | [15] 79.1% | [16] 45.8%
active: [17] 3.98% | [18] 0.29%

COCCOc1ccc(-c2csc(NC(=O)CN3CCN(CCO)CC3)n2)cc1NS(=O)(=O)c1cccc2c(N(C)C)cccc12
inactive: [1] 80.5% | [2] 81.1% | [3] 65.3% | [4] 107% | [5] 85.8% | [6] 92% | [7] 79.4% | [8] 46.3% | [9] 54.6% | [10] 81.2% | [11] 94.2% | [12] 96% | [13] 92.9% | [14] 82.9% | [15] 70.1% | [16] 97.2%

CS(=O)(=O)c1ccc2c(c1)c1c(n2Cc2ccc(Cl)cc2)CCCC1
inactive: [1] 71.2% | [2] 73.6% | [3] 55.1% | [4] 89.3% | [5] 66.8% | [6] 54.4% | [7] 74.3% | [8] 81.9% | [17] 64.3% | [18] 41.2% | [9] 55.8% | [10] 72.7% | [11] 88.1% | [13] 97.5% | [14] 64% | [15] 85.4% | [16] 48.4%

CCC(CC)n1c(=O)c(SC2=NC3C(NN2)N(CC)C(=O)N3CC)c(C(=O)O)c2ccccc21 (centres undefined)
active: [7] -10.5% | [10] 8.01%
inactive: [1] 52.8% | [2] 20.1% | [3] 39.5% | [4] 68.8% | [5] 27.7% | [6] 36.6% | [8] 16.6% | [17] 16.2% | [18] 14.4% | [9] 14.4% | [11] 37.3% | [13] 40.6% | [14] 32.6% | [15] 19.3% | [16] 20.4%

COc1ccc(NC(=O)[C@H](C)N)cc1C(=O)Nc1cccc(-c2cc(=O)c3c(OC)c(OC)c(OC)cc3o2)c1
inactive: [1] 81.3% | [2] 55.4% | [3] 29.7% | [4] 70.7% | [5] 54.2% | [6] 49% | [7] 50.9% | [8] 52.9% | [17] 51.4% | [9] 44.1% | [10] 50.1% | [11] 102% | [12] 62.4% | [13] 115% | [14] 56.7% | [15] 27.8% | [16] 63.8%

COc1cc2c3c(n(CCCN4CCC[C@H]4C(N)=O)c(=O)c2cc1OC)-c1cc2c(cc1C3=O)OCO2
active: [5] 0.589% | [7] -31% | [8] -4.01% | [9] -26.3% | [10] -44.9% | [13] -22.7% | [16] 9.81%
inactive: [1] 36.2% | [2] 17% | [3] 17.5% | [4] 59% | [6] 14.6% | [11] 26.6% | [12] 21.7% | [14] 33.7% | [15] 70.9%

CS(=O)c1nccc(-c2c(-c3ccc(F)c(OCCc4ccc(F)cc4)c3)nc3sccn23)n1 (centres undefined)
active: [3] -45.1% | [17] 9.78% | [18] -8.59% | [14] -40.4%
inactive: [1] 36.1% | [2] 93.4% | [4] 107% | [5] 37.7% | [6] 47.3% | [7] 82.2% | [8] 14.5% | [9] 18% | [10] 66.6% | [11] 103% | [12] 82.1% | [13] 105% | [15] 88.7% | [16] 105%

COc1ccc(-c2no[n+]([O-])c2Nc2ccccc2Br)cc1
inactive: [1] 96.1% | [2] 90.4% | [3] 69.6% | [4] 145% | [5] 89.2% | [6] 86% | [7] 113% | [8] 109% | [9] 93.7% | [10] 90.3% | [11] 108% | [12] 101% | [13] 94.3% | [14] 85.4% | [15] 88.9% | [16] 94.9%

Clc1ccc(-c2csc(Nc3cccc(Nc4csc(-c5ccc(Cl)cc5)n4)c3)n2)cc1
inactive: [1] 61.8% | [2] 63.1% | [3] 51.5% | [4] 98.2% | [5] 54.3% | [6] 51.9% | [7] 67.8% | [8] 94.1% | [17] 60.7% | [18] 96.8% | [9] 86.3% | [10] 87.3% | [11] 77.5% | [12] 76.5% | [13] 79.3% | [14] 50.6% | [16] 79.5%
